Laboratory results taken from PubChem BioAssay.
Values joined by “and” are separate entries in the source; they are usually repeats but may differ in a detail not shown here. Equal entries are not always repeated. Active and inactive are the calls of the source. Unless noted, the rule behind the calls is not given here.

Tests used:
[1] = system: Wnt5a (protein binding on small-molecule microarray); assay: small molecules binding Wnt5a protein – biophysical, small-molecule microarray, 635/667 nm fluorescence, primary screen (AID 1142); settings: 635 nm fluorescence, higher = more signal;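 note: fluorescence read at 667 nm with signal to noise per printed feature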
[2] = ATP-based viability of Huh7 replicon cells – cell-based, CellTiter-Glo luminescence, basal, 48 h, cytotoxicity control for HCV replication inhibitor project, primary screen (AID 1143); settings: higher = more signal, called active from +8 up or from −8 down;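 note: Huh7 hepatoma cells carrying a hepatitis C replication reporter with no stimulus; test concentration not given here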
[3] = Pseudomonas biofilm growth suppression – PAO1 strain, BacTiter-Glo luminescence, LB-PBS, primary screen (AID 1144); settings: P. aeruginosa PAO1 biofilm, 12 h, higher = more signal
[4] = basal CRE-LacZ reporter activity in PC12 – cell-based, unstimulated, primary screen (AID 1145); settings: no forskolin, luminescence, 4.5 h, higher = more signal, called active from +8 up or from −8 down
[5] = forskolin-driven CRE-LacZ activity in PC12 – cell-based, CRE-LacZ reporter, forskolin-stimulated, primary screen (AID 1146); settings: luminescence, 4.5 h, higher = more signal, called active from +8 up or from −8 down;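 note: PC12 cells with 6xCRE LacZ reporter stimulated by forskolin 10 µM; beta-galactosidase reporter signal reflecting CREB driven transcription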
[6] = target: Streptavidin (Streptomyces avidinii) (UniProt P22629); assay: compounds binding control protein streptavidin – biophysical, small-molecule microarray, 635/667 nm fluorescence, artefact control for SMM compound annotation, primary screen (AID 1147); settings: higher = more signal;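 note: signal reflects streptavidin binding to arrayed compounds as a control protein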
[7] = probe aInhba binding on compound microarray – biochemical, small-molecule microarray, 635/667 nm fluorescence, primary screen (AID 1148); settings: higher = more signal;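 note: score merges 667nm spot fluorescence with signal-to-noise for antibody binding to printed compounds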
Torsin-1A (Homo sapiens) [8] = target: Torsin-1A (Homo sapiens) (UniProt O14656); assay: TOR1A wild-type binding on microarray – cell lysate, small-molecule microarray, lysate, 635/667 nm, primary screen (AID 1149); settings: COS7 hTOR1A-WT lysate, 635 nm fluorescence, higher = more signal
Torsin-1A (Homo sapiens) [9] = target: Torsin-1A (Homo sapiens) (UniProt O14656); assay: torsin A mutant lysate binding on microarrays – cell lysate, small-molecule microarray, COS7 lysate, 635/667 nm fluorescence, primary screen (AID 1150); settings: COS7 hTOR1A mutant lysate, 635 nm fluorescence, higher = more signal;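 note: score pools 667 nm emission and signal to noise measuring lysate protein binding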
[10] = system: Sonic hedgehog protein (Shh); assay: Sonic hedgehog microarray binding compounds – biochemical, small-molecule microarray, 635/667 nm fluorescence, primary screen (AID 1151); settings: 635 nm fluorescence, higher = more signal;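 note: Shh protein binding to compounds spotted on small-molecule microarray slides; score combines spot fluorescence intensity with signal-to-noise across triplicate slides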
[11] = optical density shifts of acrAB sulA E. coli – strain DRC41, OD650, 48 h, E. coli filamentation inducer project, primary screen (AID 1152); settings: higher = more signal, called active from +8 up or from −8 down;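 note: E. coli MC1000 strain DRC41 lacking acrAB efflux pump and sulA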
[12] = probe aLefty1 binding on compound microarray – biochemical, small-molecule microarray, 635/667 nm fluorescence, primary screen (AID 1153); settings: higher = more signal;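 note: score merges spot fluorescence with signal-to-noise ratio from the scanned slide images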
[13] = plasmodial surface anion channel blockers, osmotic lysis – cell-based, P. falciparum Indochina, OD700, 1 h, primary screen (AID 1154); settings: P. falciparum Indochina infected RBC osmotic lysis, higher = more signal, called active from +8 up or from −8 down
[14] = plasmodial surface anion channel blockers, osmotic lysis – cell-based, P. falciparum Indochina, OD700, 2 h, primary screen (AID 1155);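 note: lysis reports solute entry through the parasite surface anion channel PSAC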; settings: P. falciparum Indochina infected erythrocytes, higher = more signal, called active from +8 up or from −8 down
[15] = changes in parasitized red cell lysis, either direction – P. falciparum Indochina, OD700, 3 h, PSAC antagonist project, primary screen (AID 1156); settings: P. falciparum-infected erythrocytes, osmotic lysis, higher = more signal, called active from +8 up or from −8 down
[16] = plasmodial surface anion channel blockers, osmotic lysis – cell-based, P. falciparum Indochina, OD700, 18 h, primary screen (AID 1157); settings: P. falciparum Indochina infected erythrocytes, osmotic lysis OD700, 18 h; higher = more signal, called active from +8 up or from −8 down
[17] = S6 kinase pathway phospho-S6 level changes – cell-based, A549, cytoblot, luminescence, serum-stimulated, primary screen (AID 1158); settings: 5 h, higher = more signal;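 note: serum-stimulated A549 lung adenocarcinoma cells; signal is phosphorylated S6 detected by cytoblot immunostaining with HRP secondary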
[18] = target: NADPH oxidase 2 (Homo sapiens) (UniProt P04839); assay: compounds shifting NOX2 Amplex Red fluorescence – cell-based, HEK293-NOX2, PMA-stimulated, NOX inhibitor project, primary screen (AID 1159); settings: 45 min, higher = more signal, called active from +8 up or from −8 down; note: test concentration not given here
[19] = target: NADPH oxidase 4 (Homo sapiens) (UniProt Q9NPH5); assay: compounds shifting NOX4 Amplex Red fluorescence – cell-based, HEK293-NOX4, tetracycline-induced, NOX inhibitor project, primary screen (AID 1160); settings: HEK293-NOX4, Amplex Red H2O2 fluorescence, 45 min; higher = more signal, called active from +8 up or from −8 down
[20] = target: NADPH oxidase 5 (Homo sapiens) (UniProt Q96PH1); assay: compounds shifting NOX5 Amplex Red fluorescence – cell-based, HEK293-NOX5, NOX inhibitor project, primary screen (AID 1161); settings: HEK293-NOX5, ionomycin, 45 min, higher = more signal
Sequence of NADPH oxidase 5 (Homo sapiens) (Q96PH1 whole entry, looked up): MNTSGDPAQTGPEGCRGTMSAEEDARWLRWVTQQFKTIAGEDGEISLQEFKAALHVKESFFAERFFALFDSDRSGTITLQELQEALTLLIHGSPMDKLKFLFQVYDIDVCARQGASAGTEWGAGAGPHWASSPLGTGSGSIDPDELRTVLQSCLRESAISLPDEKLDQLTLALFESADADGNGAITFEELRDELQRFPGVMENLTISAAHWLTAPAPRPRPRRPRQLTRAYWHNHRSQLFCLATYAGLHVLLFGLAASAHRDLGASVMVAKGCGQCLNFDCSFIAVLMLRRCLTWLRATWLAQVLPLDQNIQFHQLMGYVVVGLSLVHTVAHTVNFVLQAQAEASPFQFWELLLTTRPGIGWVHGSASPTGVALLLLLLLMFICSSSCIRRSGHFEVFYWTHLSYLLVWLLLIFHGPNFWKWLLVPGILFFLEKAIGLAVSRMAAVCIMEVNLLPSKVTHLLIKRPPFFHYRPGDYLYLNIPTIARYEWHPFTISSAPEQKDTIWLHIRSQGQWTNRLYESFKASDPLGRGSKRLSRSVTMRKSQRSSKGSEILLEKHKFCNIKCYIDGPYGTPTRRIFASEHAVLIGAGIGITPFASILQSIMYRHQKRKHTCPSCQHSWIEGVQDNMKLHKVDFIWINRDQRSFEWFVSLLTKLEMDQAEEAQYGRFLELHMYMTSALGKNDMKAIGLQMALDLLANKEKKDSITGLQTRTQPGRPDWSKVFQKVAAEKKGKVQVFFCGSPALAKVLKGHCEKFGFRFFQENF

Sequence of NADPH oxidase 4 (Homo sapiens) (Q9NPH5 whole entry, looked up): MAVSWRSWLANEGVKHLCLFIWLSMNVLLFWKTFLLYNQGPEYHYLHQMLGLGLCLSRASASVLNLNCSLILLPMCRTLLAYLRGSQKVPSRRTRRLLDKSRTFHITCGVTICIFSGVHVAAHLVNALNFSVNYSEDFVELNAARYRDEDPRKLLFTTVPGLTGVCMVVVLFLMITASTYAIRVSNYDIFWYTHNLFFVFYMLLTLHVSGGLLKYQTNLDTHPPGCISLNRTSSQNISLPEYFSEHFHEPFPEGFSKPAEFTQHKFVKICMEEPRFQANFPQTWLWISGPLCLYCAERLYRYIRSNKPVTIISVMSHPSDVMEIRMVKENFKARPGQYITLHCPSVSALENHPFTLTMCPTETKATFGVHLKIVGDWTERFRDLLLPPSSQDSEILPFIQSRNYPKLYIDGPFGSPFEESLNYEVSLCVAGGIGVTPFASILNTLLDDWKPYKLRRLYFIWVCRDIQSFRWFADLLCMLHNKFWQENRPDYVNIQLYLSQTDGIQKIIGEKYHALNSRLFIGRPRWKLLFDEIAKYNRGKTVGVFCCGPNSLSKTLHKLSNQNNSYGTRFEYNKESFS
Sequence of Torsin-1A (Homo sapiens) (O14656 whole entry, looked up): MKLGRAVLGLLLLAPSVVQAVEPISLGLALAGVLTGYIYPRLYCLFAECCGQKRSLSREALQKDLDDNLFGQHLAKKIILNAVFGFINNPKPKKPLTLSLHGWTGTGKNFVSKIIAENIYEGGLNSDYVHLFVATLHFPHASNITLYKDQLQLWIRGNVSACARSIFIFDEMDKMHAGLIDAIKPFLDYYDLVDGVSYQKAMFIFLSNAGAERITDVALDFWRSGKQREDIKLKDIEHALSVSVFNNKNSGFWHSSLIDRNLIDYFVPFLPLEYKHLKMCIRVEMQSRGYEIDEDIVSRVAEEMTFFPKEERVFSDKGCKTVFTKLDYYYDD
Sequence of NADPH oxidase 2 (Homo sapiens) (P04839 whole entry, looked up): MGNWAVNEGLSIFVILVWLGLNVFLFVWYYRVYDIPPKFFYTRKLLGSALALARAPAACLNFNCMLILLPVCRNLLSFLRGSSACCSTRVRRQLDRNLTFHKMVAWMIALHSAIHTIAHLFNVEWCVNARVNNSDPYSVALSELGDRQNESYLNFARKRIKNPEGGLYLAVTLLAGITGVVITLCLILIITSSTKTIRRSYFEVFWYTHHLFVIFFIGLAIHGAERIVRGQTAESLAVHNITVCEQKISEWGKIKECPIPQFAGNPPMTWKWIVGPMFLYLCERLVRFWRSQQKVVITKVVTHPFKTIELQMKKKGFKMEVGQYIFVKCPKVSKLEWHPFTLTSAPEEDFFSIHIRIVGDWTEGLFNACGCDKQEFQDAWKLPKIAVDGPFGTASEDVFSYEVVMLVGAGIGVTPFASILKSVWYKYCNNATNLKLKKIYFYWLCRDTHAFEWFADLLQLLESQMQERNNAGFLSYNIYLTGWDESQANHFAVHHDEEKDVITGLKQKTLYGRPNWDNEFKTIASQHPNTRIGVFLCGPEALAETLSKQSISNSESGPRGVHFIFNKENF
Sequence of Streptavidin (Streptomyces avidinii) (P22629 whole entry, looked up): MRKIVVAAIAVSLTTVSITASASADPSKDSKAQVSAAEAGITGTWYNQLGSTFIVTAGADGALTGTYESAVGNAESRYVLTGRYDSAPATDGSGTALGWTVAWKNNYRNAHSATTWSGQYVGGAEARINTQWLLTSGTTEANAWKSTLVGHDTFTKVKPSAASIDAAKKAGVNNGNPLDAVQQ

| SMILES | composite z-score [1] | z-score [2] | z-score [3] | z-score [4] | z-score [5] | composite z-score [6] | composite z-score [7] | composite z-score (Torsin-1A (Homo sapiens) [8]) | composite z-score (Torsin-1A (Homo sapiens) [9]) | composite z-score [10] | z-score [11] | composite z-score [12] | z-score [13] | z-score [14] | z-score [15] | z-score [16] | z-score [17] | z-score [18] | z-score [19] | z-score [20] |
| --- | --- | --- | --- | --- | --- | --- | --- | --- | --- | --- | --- | --- | --- | --- | --- | --- | --- | --- | --- | --- |
| CC(CO)N1C(=O)[C@@H]2C3C(=O)OCCC=C[C@H]3OC23C=CCN(c2ccc4ccccc4c2)C(=O)[C@@H]13 (stereo not given in full) | -0.758 and -0.416 | 0.0425 (inactive) and 0.0276 (inactive) | 0.87 (inactive) and 1.11 (inactive) | 0.199 (inactive) and 0.756 (inactive) | -0.345 (inactive) and 0.0714 (inactive) | -0.809 and -0.937 | -0.0933 and -0.584 | -1.95 and -1.75 | -1.23 and -1.14 | 0.0707 and -0.262 | -0.562 (inactive) and -0.929 (inactive) | -0.0015 and -0.673 | 3.31 (inactive) and 4.57 (inactive) | 1.28 (inactive) and 0.577 (inactive) | 1.18 (inactive) and 0.724 (inactive) | 0.652 (inactive) and 0.282 (inactive) | -0.631 and -0.363 | 1.68 (inactive) and 1.25 (inactive) | 0.411 (inactive) and 1.05 (inactive) | 2.69 and 2.08 |
| C=CCN(CCCC)C(=O)C1N(CCOCCO)C(=O)C2C(C(=O)O)C3C=CC21O3 (stereo not given) | -0.978 and -0.38 | 0.757 (inactive) and -0.117 (inactive) | 1.42 (inactive) and 1.2 (inactive) | -0.899 (inactive) and -0.497 (inactive) | -0.327 (inactive) and -0.267 (inactive) | -1.6 and -1.56 | -0.128 and -0.353 | -3.18 and -0.099 | -2.51 and 2.04 | -1.52 and -1.51 | 0.151 (inactive) and -0.207 (inactive) | -0.191 and -0.454 | 0.461 (inactive) and -0.326 (inactive) | 0.703 (inactive) and 0.124 (inactive) | -0.668 (inactive) and -0.506 (inactive) | 0.0875 (inactive) and 0.111 (inactive) | -0.0621 and 0.53 | 0.502 (inactive) and 0.676 (inactive) | -1.77 (inactive) and -2.02 (inactive) | -0.512 and 0.152 |
| CCCCCN1CC=CC23O[C@@H]4C=CCCOC(=O)C4[C@H]2C(=O)N(C(C)CO)[C@@H]3C1=O (stereo not given in full) | -0.226 and -0.744 | -0.153 (inactive) and 0.0164 (inactive) | -1.76 (inactive) and -0.529 (inactive) | -0.48 (inactive) and -0.639 (inactive) | -0.215 (inactive) and -0.498 (inactive) | -0.819 and -0.0005 | -0.837 and -0.0933 | 1.07 and -1.42 | 0.128 and -0.904 | 0.644 and 0.138 | 1.5 (inactive) and 0.971 (inactive) | -0.962 and 1.57 | 2.38 (inactive) and 0.551 (inactive) | 0.174 (inactive) and 0.44 (inactive) | 0.833 (inactive) and 0.233 (inactive) | 0.0882 (inactive) and 0.454 (inactive) | 0.154 and 0.166 | 1.27 (inactive) and 1.08 (inactive) | 0.164 (inactive) and 0.696 (inactive) | 2.09 and 2.43 |
| COC(=O)C1=C(C)N(Cc2ccccc2)[C@]23O[C@](C(=O)OC)(C(=O)N2[C@@H]1c1ccccc1)[C@@H](C(=O)OC)[C@H]3C(=O)OC | -0.13 and 0.206 | 0.36 (inactive) and 0.333 (inactive) | -0.754 (inactive) and 0.0472 (inactive) | 0.745 (inactive) and -0.487 (inactive) | -0.998 (inactive) and -0.909 (inactive) | -0.895 and -0.188 | -0.188 and -0.218 | -0.0921 and 0.481 | -0.107 and 0.299 | -0.652 and 0.611 | 0.514 (inactive) and 0.184 (inactive) | -0.282 and -0.0011 | 0.295 (inactive) and 0.114 (inactive) | 0.185 (inactive) and 0.319 (inactive) | 0.285 (inactive) and -0.414 (inactive) | -0.022 (inactive) and 0.17 (inactive) | -0.046 and 0.635 | 1.8 (inactive) and -0.506 (inactive) | -1.42 (inactive) and -0.0445 (inactive) | 0.371 and 0.422 |
| CO[C@@H]1COC(=O)CC=C[C@H](C)COC(=O)[C@H](C)NC(=O)CC=C[C@H]1C | 0.144 | 0.178 (inactive) | 0.213 (inactive) | 1.24 (inactive) | -0.218 (inactive) | 0.477 | -0.208 | 0.919 | 1.16 | 1.19 | -0.762 (inactive) | -0.344 | -0.0875 (inactive) | 0.193 (inactive) | 0.599 (inactive) | -0.138 (inactive) | -0.677 | 2.01 (inactive) | 0.486 (inactive) | -0.47 |
